Screening data: PubChem, National Center for Advancing Translational Sciences (NCATS)
The list is not random: actives were taken first. Their share in the collection is about 12%.
SARS PLP yeast – qHTS of Yeast-based Assay for SARS-CoV PLP. S. cerevisiae expressing SARS-CoV PLpro, growth rescue. Potency, µM (highest dose often 32.9 µM), for the others: at the top dose activity, positive = growth rescue, hits mostly activators. 330,000 tested, 0.19% active; also: potency is read from the fitted curve at half-maximal effect; 0% is about no effect; nearly all actives have a fitted effect of over 55% in size
Shiga inhibitor – A qHTS for Small Molecule Inhibitors of Shiga Toxin. Vero cells, Shiga toxin protein synthesis inhibition reporter. inhibition, % at 38.7 µM. 290,000 tested, 9.2% active. AID 2315, 2010; in the data active = inhibition mostly above about 28%, no sharp cut-off; inactive = mostly below about 43%; also: 0% is about no effect
Cycloheximide cs – Cycloheximide Counterscreen for Small Molecule Inhibitors of Shiga Toxin | cell reporter, cycloheximide protein synthesis inhibition counterscreen | max response, % | 300,000 tested, 12% active | AID 2314, 2010; in the data active = max response mostly above about 13%, no sharp cut-off; inactive = mostly below about 14%; also: read at 38.3 µM for the half of the compounds with a filed dose; 0% is about no effect
NS1 inh – qHTS Assay for Inhibitors of Influenza NS1 Protein Function; AID 2326, 2010; 270,000 tested, 0.4% active; Potency, µM (doses to about 46.1 µM), without a hit: at the top dose activity, positive = more growth; also: potency is read from the fitted curve at half-maximal effect; actives are rising curves; nearly all actives have a fitted effect of over 50% in size
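OD600 was taken as the measure of yeast growth restored by compound in an NS1-expressing S. cerevisiae strain. Cells had been washed out of glucose medium and diluted 1:100 into galactose -URA medium, pH 6.0.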
Numbers without * were called inactive; ? = inconclusive; . = no result shown; + = active, no number. Unless noted, calls follow the shape of the full dose curve.

SMILES	SARS PLP yeast	Shiga inhibitor	Cycloheximide cs	NS1 inh
COc1ccc(CN2CCNC(=O)C2CC(=O)N(C)Cc2ccno2)c(F)c1 (stereo unspecified)	-1%	-10	-2	8%
O=C1NC2(CCCCC2)C(=O)N1/N=C/c1ccccc1Br	3%	37	23*	-8%
CC(=O)c1sc(NCc2ccccc2)nc1C	-4%	43	31*	-5%
C/C=C1\COC(C(=O)NCc2cccc(OC)c2OC)(C(F)(F)F)C=C1C=C(C)C (stereo unspecified)	.	13	-4	.
COCCNC(=O)C(c1ccncc1)N(Cc1ccccc1)C(=O)Cn1nnc2ccccc21 (stereo unspecified)	-2%	42*	33*	.
COc1ccc(NC(=O)c2ccccc2NC(=O)CSc2ccc(C)cc2)cc1	0%	8	6	-6%
Cc1ccccc1OCCCC(=O)Nc1ccc(N2CCOCC2)cc1	1%	-4	2	3%
O=C(NC(=S)Nc1cccc(Cl)c1N1CCCC1)c1ccc(-c2cccc([N+](=O)[O-])c2)o1	2%	15	-6	9%
COc1cnc(SCCC(F)=C(F)F)[nH]c1=O	1%	-2	-2	.
CCc1ccc2oc(-c3cccc(NC(=O)c4cccnc4)c3)nc2c1	-16%	66*	34*	-49%
O=C(CSc1nnc(-c2ccc(F)cc2)o1)c1ccc2c(c1)OCCO2	-3%	10	18*	-6%
N[C@@H](Cc1ccnnc1)C(=O)O	.	.	.	6%
CCc1csc(CCNC(=O)C2CCC(=O)N(Cc3cccc(C(F)(F)F)c3)C2)n1 (stereo unspecified)	1%	3	-3	1%
Cc1c(Cl)cccc1NC(=S)NCc1cccn1C	27%	-9	52*	14%
CCC(C)NC(=O)c1ccc(CSCc2cccc(F)c2)o1 (stereo unspecified)	-2%	33	25*	-100%
O=S(=O)(c1ccc(Cl)s1)N1CCCc2cccc(O)c21	-28%	84*	50*	-77%
Cc1cccc(NC(=S)NC2CC3C=CC2C3)c1 (stereo unspecified)	6%	35	3	-33%
COc1cccc(-c2nc(C(=O)NCC3CCCO3)cc3c2[nH]c2ccccc23)c1 (stereo unspecified)	-30%	-12	-3	-55%
CCCOC(=O)CCn1c(=S)oc2ccccc21	10%	76*	39*	-47%
O=C(NCc1ccco1)/C(=C/c1ccc(Br)cc1)NC(=O)c1ccco1	-10%	7	2	0%
O=C(C[n+]1cccc(NC(=O)c2ccccc2)c1)c1cccc([N+](=O)[O-])c1	19%	19	8	.
CCn1c(COc2ccccc2OC)nc2ccccc21	-10%	12	13*	-20%
Cc1cccc(NC(=O)c2ccc(C(=O)Nc3cccc(C)c3)nc2)c1	-4%	64*	23	4%
Cc1ccc(-c2csc(NC(=O)c3ccc(F)cc3)c2C(=O)O)cc1	-4%	94*	40*	-50%
O=C1C(Cc2ccccc2)Nc2ncnc(N3CCN(c4ccccc4)CC3)c2N1Cc1ccc(Cl)cc1 (stereo unspecified)	3%	.	.	.
SMILES	SARS PLP yeast	Shiga inhibitor	Cycloheximide cs	NS1 inh
COc1ccc(C2=C/C(=C\c3ccccc3OC(C)=O)C(=O)O2)cc1	-2%	103*	22*	6%
COC(=O)c1ccccc1NC(=O)CSc1nnc(Cc2ccc(Cl)cc2)o1	-6%	-58	-1	-52%
Nn1c(SCC(=O)Nc2nnc(-c3ccccc3)o2)nnc1C1CC1	-8%	.	.	.
Cc1onc(-c2ccccc2)c1-c1ccc(S(N)(=O)=O)cc1	4%	69*	38*	.
Cc1ccsc1C(=O)NNC(=S)NCC(C)C	2%	9	0	-2%
CCN(CC)c1ccc(/C=N/N2C(=O)c3ccccc3C2=O)cc1	23%	24	7	-15%
C=CCn1c(SCC(=O)c2cccs2)nnc1-c1cccc(OC)c1	-2%	37*	18*	-31%
C/C(=N/Nc1nc(-c2ccccc2)cc(-c2ccccc2)n1)c1ccc(N)cc1	-50%	11	12	7.9µM*
O=C(Nc1ccc2nc3n(c(=O)c2c1)CCCCC3)c1cc([N+](=O)[O-])ccc1F	-3%	32*	37*	-49%
Cc1cc(C)c(C#N)c(SCc2cn3ccccc3n2)n1	3%	33	15*	?
CSc1nc(-c2ccccc2)nn1C(=O)c1ccccc1	-9%	45	14*	-14%
Cc1nc(N2CCCCC2)sc1C(=O)c1cccc([N+](=O)[O-])c1	1%	84*	37*	-13%
Cc1ccc(C(=O)Nc2ccc(N3CCCC3)cc2)c(C)c1	-3%	41	15*	?
CSc1sc(C(=O)Nc2ccc(F)cc2F)c2c1C=CCC2	-2%	33	12	-8%
CCc1nnc(NC(=O)Nc2ccccc2OC)s1	2%	91*	35*	-19%
